In the library only some 10% were active in any assay of this set; here they are far more common.
PNC inhibitor – blocks assembly of the perinucleolar compartment; PC3M PTB-GFP, PNC prevalence imaging, 16 h; hits give low values; activity change (PNC), negative = inhibition, % at 10 µM; actives 3.1% (n = 140,000); AID 2417;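 active means readout at or below -70, meaning at least 70% loss of cells showing the perinucleolar compartment, a nuclear body marking cancer cells; inconclusive means readout between -30 and a set limit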;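 further: plate controls were DMSO wells for no effect and camptothecin positive control wells for full effect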
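Compounds are pinned in duplicate onto adhered PC3M cells stably expressing GFP-tagged PTB and incubated 16 h at 37 C. Cells are then fixed, nuclei stained with Hoechst, and PNC-positive cells counted.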
Luc counter – blocks Kinase-Glo luciferase, a counter-screen artifact; Kinase-Glo luciferase, ATP luminescence, 8 min; Potency, µM (series often up to 38.3 µM), inactives show top-dose activity change, negative = inhibition, most hits filed as inhibitors; actives 0.28% (n = 200,000); active means well fitted inhibition curve with a large enough effect; inconclusive means small, poorly fitted or top-dose-only effect; further: potency means the concentration at half of the fitted maximal effect; nearly all actives have a fitted effect of over 60% in size
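Kinase-Glo luciferase light output from ATP and luciferin was measured with 10 uM ATP, within the enzyme's linear range. Buffer: 50 mM imidazole pH 7.2, 50 mM KCl, 7 mM MgCl2, 0.01% Tween 20, 0.05% BSA; luminescence read after 8 min at ambient temperature.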
ALDH1A1 block – inhibitors of human aldehyde dehydrogenase 1A1; P00352; Purified ALDH1A1, NADH fluorescence, propionaldehyde substrate; Potency, µM (highest dose often 75.3 µM), for the others: at the top dose activity, negative = inhibition, hits mostly inhibitors; actives 7.3% (n = 220,000);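 further: potency means the concentration at half of the fitted maximal effect; plate controls were no enzyme wells and a reference inhibitor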
Target sequence (P00352 whole entry, looked up): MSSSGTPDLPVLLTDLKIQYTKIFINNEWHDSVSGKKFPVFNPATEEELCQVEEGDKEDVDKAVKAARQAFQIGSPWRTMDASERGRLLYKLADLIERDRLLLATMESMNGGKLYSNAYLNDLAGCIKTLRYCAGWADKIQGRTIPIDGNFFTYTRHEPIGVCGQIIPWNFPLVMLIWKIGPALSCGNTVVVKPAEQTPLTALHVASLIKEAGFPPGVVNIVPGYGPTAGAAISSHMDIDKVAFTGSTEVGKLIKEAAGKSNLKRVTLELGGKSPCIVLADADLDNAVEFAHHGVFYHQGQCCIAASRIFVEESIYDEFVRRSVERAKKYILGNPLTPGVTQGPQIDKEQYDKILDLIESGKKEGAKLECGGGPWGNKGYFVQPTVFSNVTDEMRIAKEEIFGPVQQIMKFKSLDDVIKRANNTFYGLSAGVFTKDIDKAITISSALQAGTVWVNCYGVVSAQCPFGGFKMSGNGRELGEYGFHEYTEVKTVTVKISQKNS
Lamin A splicing – LMNA splicing modulation; Potency, µM (top dose mostly 46.1 µM), for inactives: top-dose ratio change, negative = inhibition, most hits filed as inhibitors; HeLa LMNA splicing GFP/RFP minigene ratio, 48 h; actives 0.01% (n = 200,000); active means well fitted inhibition curve with a large enough effect in the signal ratio, with a control signal flat, not every such curve was filed as active; inconclusive means small, poorly fitted or top-dose-only effect, or effect the other way, or a change in a side signal; the % refers to the signal ratio; further: potency means the concentration at half of the fitted maximal effect
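S3 HeLa stable clones carrying a lamin A-EGFP splicing minigene plus DsRed2 were seeded at 600 cells/well in Opti-MEM with 2% FBS, pin-dosed and incubated 48 h at 37°C. Acumen cytometry (488 nm) gave the GFP/RFP total-intensity ratio.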
HPGD inh – blocks human HPGD enzyme activity; actives 4.3% (n = 150,000); purified HPGD, NADH fluorescence kinetic, PGE2 substrate; Potency, µM, without a hit: top-dose activity change, negative = inhibition, hits mostly inhibitors; P15428; AID 894; further: potency means the concentration at half of the fitted maximal effect
Target sequence (P15428 whole entry, looked up): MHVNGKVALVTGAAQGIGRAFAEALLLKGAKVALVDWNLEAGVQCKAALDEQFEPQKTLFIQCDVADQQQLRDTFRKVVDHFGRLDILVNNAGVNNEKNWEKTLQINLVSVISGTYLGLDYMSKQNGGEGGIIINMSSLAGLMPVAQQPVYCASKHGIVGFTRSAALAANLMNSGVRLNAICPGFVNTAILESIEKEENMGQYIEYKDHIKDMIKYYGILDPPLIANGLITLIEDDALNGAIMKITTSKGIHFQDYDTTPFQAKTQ
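20 nM HPGD preincubated 15 min at room temperature with compound in 50 mM Tris-HCl pH 8, 0.01% Tween 20. Started with 1 mM NAD+ and 30 uM prostaglandin E2; NADH fluorescence (360/450 nm) read 5 times over 30-s intervals, last minus first.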
* hit, by the source's call; ? = inconclusive; . = no result shown; [ ] = another dose, or the depositor's remark. Unless noted, the call rests on the fitted dose curve; in most records, active means well fitted inhibition curve with a large enough effect (not every such curve was filed as active); inconclusive means small, poorly fitted or top-dose-only effect, or another doubt; inactive means no such curve, though single readings can be large or run the other way. Unless noted, on the % scale 0 is the no-effect control and ±100 the full control effect.

SMILES | PNC inhibitor | Luc counter | ALDH1A1 block | Lamin A splicing | HPGD inh
O=c1[nH]c(CSc2nnc3ccccn23)nc2cc(C(F)(F)F)ccc12 | . | 2% | 1% | . | .
NC(=S)n1[nH]c(-c2ccc([N+](=O)[O-])cc2)c(N=Nc2cccc([N+](=O)[O-])c2)c1=O | . | 3% | 25µM* | ? | .
CC(NC(=O)Nc1ccc(Cl)cc1)C(c1cccs1)N1CCOCC1 (stereo not given) | -19 | 0% | 10% | -12% | -1%
CC1(C)Cc2c(c(N3CCOCC3)nc3snc(Br)c23)CO1 | -84* | -2% | ? | 2% | -13%
C[N+]1(NCC[N@@+]2(C)CCc3ccccc3C2)CCCCC1 | . | -1%[7.66 µM] | 17%[13.5 µM] | . | -9%
Nc1nc(-c2cc(-c3cccc4ccccc34)nc(N)n2)cc(-c2cccc3ccccc23)n1 | . | -3%[7.66 µM] | -8%[13.5 µM] | . | -5%
O=C(NCc1cccnc1)c1ccc(-c2cc(Cl)ccc2Cl)o1 | . | 5% | 7.1µM* | . | .
COc1ccc(CCN2C(=O)C(O)=C(C(=O)c3ccco3)C2c2cccs2)cc1OC (stereo not given) | -11 | -7% | 7.9µM* | 1% | -18%
CCN(CC)CCNc1nc(-c2cccs2)c(CC(=O)O)s1 | . | 0% | 20µM* | 1%[9.22 µM] | .
NC(N)=N/N=C/c1cc([N+](=O)[O-])ccc1O | -115* | 4% | ? | -3% | -13%
CC1=NN(c2ccc(Cl)c(C(=O)O)c2)C(=O)C1 | 22 | 0% | 6% | -4% | -8%
CC(NC(=O)Cc1cccs1)c1ccc2c(c1)OCO2 (stereo not given) | 13 | 6% | 3% | -2% | ?
COc1ccc2c(c1)c(CC(=O)NCc1ccc3c(c1)OCO3)c(C)n2C(=O)c1ccc(Cl)cc1 | . | -1% | 0% | . | -27%
Cc1nc(N)sc1-c1csc(NCc2ccccc2)n1 | -21 | -4% | 2.2µM* | ? | 18µM*
Cc1ccc(-n2sc3ccccc3c2=O)cc1S(=O)(=O)N1CCCCC1 | ? | 0% | 2.2µM* | ? | 1µM*
Cn1cccc1CC(=O)N/N=C/c1cccc2ccccc12 | -14 | 2% | ? | -12% | 16µM*
O=C1CCCC(O)=C1C(C#Cc1ccccc1)C1=C(O)CCCC1=O | ? | 0% | 6.3µM* | ? | 4µM*
C=C(C)C(=O)c1cccs1 | . | 2% | -2% | . | -7%
COc1ccccc1NC(=O)CSCc1cc(=O)c2c(C)cc(C)cc2[nH]1 | . | . | . | 3%[46 µM] | .
CCOC(=O)C1=C(C)N(Cc2ccccc2)C(=O)NC1c1ccc(OC)cc1 (stereo not given) | 24 | -7% | ? | 15% | -14%
Cc1ccc2ncc3c(-c4ccccc4)nn(CC(=O)NC4CCCCC4)c3c2c1 | . | . | . | 9%[46 µM] | .
CCc1cc(=O)oc2cc(C)c(CN3CCCC3)c(O)c12 | -5 | . | ? | 6% | .
Oc1ccccc1C(Sc1nc2ccccc2s1)Sc1nc2ccccc2s1 | . | -4%[7.66 µM] | 0.71µM* | . | 4µM*
CC1=NOC(=O)/C1=C/c1ccc(N(C)C)cc1 | 25 | . | 0% | -3% | .
O=C(O)CCCCNCc1ccccc1 | -13 | -2% | 2% | 11% | -10%
SMILES | PNC inhibitor | Luc counter | ALDH1A1 block | Lamin A splicing | HPGD inh
O=C(NCN1C(=O)C2C3C=CC(C3)C2C1=O)Nc1nccs1 (stereo not given) | -100* | 0% | ? | -1% | -5%
COc1ccc(-n2c(-c3cccc(C)c3[N+](=O)[O-])n[nH]c2=S)cc1 | -109* | 1% | ? | -2% | 35µM*
O=C(COC(=O)Cc1ccsc1)NCc1ccc(Cl)cc1 | 3 | -2% | 12% | -11% | 28µM*
COCC(=O)N1CCC2(CC1)CCN(c1cccc(-c3ccccc3)c1)CC2 | . | 0% | -1% | . | -14%
COc1ccc(NC(=O)C2CCN(Cc3cnn(-c4ccccc4)c3-n3cccc3)CC2)cc1OC | -8 | -3% | ? | ? | -7%
Fc1ccc(-c2nnc(-c3ccc(Cl)cc3Cl)o2)cc1 | ? | -14% | -2% | 5% | -16%
CC(C)Oc1cccc(C(=O)NC(=S)Nc2ccccc2)c1 | -101* | 1% | 10µM* | ? | -20%
Cc1ccc(OCCSc2nc(N)cc(N)n2)cc1 | . | 10% | -6% | . | .
Cn1c(=O)c(-c2ccc(F)c(F)c2)nc2cncnc21 | . | . | ? | 7% | .
CCCSC1=NC2(CCN(C(=O)NC3CCCCC3)CC2)N=C1c1ccc(C)cc1 | . | . | . | 0%[46 µM] | .
Cc1cc(N)c2ccccc2n1 | . | -3% | -3% | . | .
COC(=O)c1ccccc1NC(=S)NC(=O)COc1ccc(C(C)C)cc1 | -23 | 0% | 18µM* | -11% | -14%
CC1(C)OC(C(O)(c2cc(F)c(F)c(F)c2)c2cc(F)c(F)c(F)c2)C(C(O)(c2cc(F)c(F)c(F)c2)c2cc(F)c(F)c(F)c2)O1 (stereo not given) | . | . | 9%[13.5 µM] | . | .
CCN1CCCc2cc(CN(CCN3CCOCC3)C(=S)Nc3ccccc3OC)ccc21 | . | 1% | ? | ? | .
CCN(C(=O)CSc1nc2ccccc2n1Cc1cc(C)ccc1C)c1ccccc1 | . | . | . | 6%[46 µM] | .
CC(=O)c1cccc(NC(=O)C2CCN(c3nnc(-n4cccc4)s3)CC2)c1 | . | . | . | -7%[46 µM] | .
Cc1nc2ccn(Cc3ccccc3)c(=O)c2cc1C(=O)Nc1ccc(F)cc1Cl | . | . | . | 10%[46 µM] | .
CCc1cc(-c2n[nH]c(C)c2-c2ccc3c(c2)OCCO3)c(O)cc1O | . | 0%[39.9 µM] | -15% | . | -14%
COC(=O)CSc1ccc(S(=O)(=O)N2CCCCCC2)cc1[N+](=O)[O-] | . | 0% | 10µM* | . | .
CC(C)(C)c1ccc(/C=C/C(=O)N2CCOCC2)cc1 | 177 | 0% | ? | 1% | 25µM*
CN(C)/C=C/C(=O)c1ccc(Cl)cc1 | -12 | -6% | -6% | -8% | 18µM*
CCOC(=O)C1CCN(C(=O)CS(=O)Cc2nc(-c3ccc(C)cc3)oc2C)CC1 (stereo not given) | 12 | 3% | 25µM* | -13% | -15%
O=C1[C@@H]2[C@@H](C(=O)N1c1ccc(OCc3ccccc3)cc1)[C@@H]1c3ccccc3[C@@H]2[n+]2ccccc21 | . | -5%[7.66 µM] | -10%[13.5 µM] | . | -4%
Cc1c(Cl)cccc1NC(=O)CCn1c(=O)c2cccn2c2ccccc21 | . | . | . | 4%[46 µM] | .
Cc1ccc2nc(N3CCOCC3)c(C=O)c(=O)n2c1 | . | 2% | 25µM* | . | .
SMILES | PNC inhibitor | Luc counter | ALDH1A1 block | Lamin A splicing | HPGD inh
Cc1c(N=C2NN=C(c3ccc(Cl)cc3)CS2)c(=O)n(-c2ccccc2)n1C | . | 3% | 18µM* | 10%[46 µM] | .
N#Cc1nc(COc2ccccc2F)oc1NCc1ccc(F)cc1 | 8 | 1% | ? | 6% | 20µM*
Cc1nnc(NC(=O)c2c(-c3ccccc3)noc2C)s1 | -4 | -1% | 7% | 1% | -6%
Cc1ccccc1NC(=O)c1ccccc1NC(=O)CCC(=O)O | -109* | -7% | 11% | -5% | 4%
CC(=O)C1=C(c2ccc(C)cc2)N(C(C)=O)n2c(nnc2-c2ccccc2)S1 | . | . | . | -14%[46 µM] | .
COc1cc(C)nc(N2CCCC(C(=O)Nc3cccc(Cl)c3C)C2)n1 (stereo not given) | -124* | -6% | 7% | ? | -11%
C/C(=N\NC(=O)c1ccc(CN(C)S(=O)(=O)c2ccc(C)cc2)cc1)c1ccc(OC(F)F)cc1 | 5 | . | 25µM* | ? | .
